Tests used:
Test in all cases: cross-link between two proteins; cross-linking mass spectrometry
[1] = molecular target: Double-stranded RNA-binding protein Staufen homolog 1 (UniProt Q9Z108)
[2] = molecular target: Apoptosis-inducing factor 1, mitochondrial (UniProt Q9Z0X1)
[3] = molecular target: NADH dehydrogenase [ubiquinone] 1 beta subcomplex subunit 10 (UniProt Q9DCS9)
[4] = molecular target: ATP synthase F(0) complex subunit g, mitochondrial (UniProt Q9CPQ8)
[5] = molecular target: ATP synthase peripheral stalk subunit OSCP, mitochondrial (UniProt Q9DB20)
[6] = molecular target: Cytochrome b-c1 complex subunit 6, mitochondrial (UniProt P99028)
[7] = molecular target: Cytochrome c oxidase subunit 6C (UniProt Q9CPQ1)
[8] = molecular target: Cytochrome c oxidase subunit 7B, mitochondrial (UniProt P56393)
[9] = molecular target: Dynamin-like GTPase OPA1, mitochondrial (UniProt P58281)
Protein FAM162A = Protein FAM162A (UniProt Q9D6U8)
[10] = molecular target: Mitochondrial import inner membrane translocase subunit TIM14 (UniProt Q9CQV7)
[11] = molecular target: Heat shock protein 75 kDa, mitochondrial (UniProt Q9CQN1)
[12] = molecular target: NADH dehydrogenase [ubiquinone] 1 alpha subcomplex subunit 13 (UniProt Q9ERS2)
ADP/ATP translocase 1 = ADP/ATP translocase 1 (UniProt P48962)
[13] = molecular target: Cytochrome c oxidase subunit FA4 (UniProt Q62425)
[14] = molecular target: FAST kinase domain-containing protein 2, mitochondrial (UniProt Q922E6)
[15] = molecular target: Methylglutaconyl-CoA hydratase, mitochondrial (UniProt Q9JLZ3)
[16] = molecular target: NADH dehydrogenase [ubiquinone] flavoprotein 1, mitochondrial (UniProt Q91YT0)
[17] = molecular target: NADH-ubiquinone oxidoreductase 75 kDa subunit, mitochondrial (UniProt Q91VD9)
[18] = molecular target: Cytochrome b-c1 complex subunit 7 (UniProt Q9D855)
[19] = molecular target: Succinate dehydrogenase [ubiquinone] iron-sulfur subunit, mitochondrial (UniProt Q9CQA3)
[20] = molecular target: NADH dehydrogenase [ubiquinone] 1 alpha subcomplex subunit 9, mitochondrial (UniProt Q9DC69)
[21] = molecular target: 2-oxoglutarate dehydrogenase complex component E1 (UniProt Q60597)
[22] = molecular target: Cytochrome b-c1 complex subunit 2, mitochondrial (UniProt Q9DB77)
[23] = molecular target: Mitochondrial import inner membrane translocase subunit Tim9 (UniProt Q9WV98)
[24] = molecular target: MICOS complex subunit Mic19 (UniProt Q9CRB9)
[25] = molecular target: MICOS complex subunit Mic60 (UniProt Q8CAQ8)
[26] = molecular target: Cytochrome b-c1 complex subunit 1, mitochondrial (UniProt Q9CZ13)
[27] = molecular target: Isocitrate dehydrogenase [NAD] subunit alpha, mitochondrial (UniProt Q9D6R2)
[28] = molecular target: Cytochrome b-c1 complex subunit Rieske, mitochondrial (UniProt Q9CR68)
[29] = molecular target: Cytochrome c1, heme protein, mitochondrial (UniProt Q9D0M3)
[30] = molecular target: ATP synthase peripheral stalk subunit d, mitochondrial (UniProt Q9DCX2)
[31] = molecular target: Cytochrome b-c1 complex subunit 9 (UniProt Q8R1I1)
[32] = molecular target: Dihydrolipoyllysine-residue succinyltransferase component of 2-oxoglutarate dehydrogenase complex, mitochondrial (UniProt Q9D2G2)
[33] = molecular target: ATP synthase peripheral stalk subunit F6, mitochondrial (UniProt P97450)
[34] = molecular target: Mitochondrial fission regulator 1-like (UniProt Q9CWE0)
[35] = molecular target: DnaJ homolog subfamily C member 11 (UniProt Q5U458)
[36] = molecular target: NADH dehydrogenase [ubiquinone] 1 beta subcomplex subunit 8, mitochondrial (UniProt Q9D6J5)
[37] = molecular target: Methylmalonic aciduria type A homolog, mitochondrial (UniProt Q8C7H1)
[38] = molecular target: Cytochrome b-c1 complex subunit 8 (UniProt Q9CQ69)
[39] = molecular target: MICOS complex subunit Mic26 (UniProt Q9DCZ4)
Sequence of MICOS complex subunit Mic26 (Q9DCZ4 whole entry, one chain of several): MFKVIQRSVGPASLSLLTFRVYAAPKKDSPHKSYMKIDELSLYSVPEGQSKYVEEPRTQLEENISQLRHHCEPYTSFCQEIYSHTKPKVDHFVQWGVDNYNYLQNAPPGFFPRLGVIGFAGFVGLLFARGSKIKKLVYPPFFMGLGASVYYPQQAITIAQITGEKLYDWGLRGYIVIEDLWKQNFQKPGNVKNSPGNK

Sequence of Cytochrome c oxidase subunit 6C (Q9CPQ1 whole entry): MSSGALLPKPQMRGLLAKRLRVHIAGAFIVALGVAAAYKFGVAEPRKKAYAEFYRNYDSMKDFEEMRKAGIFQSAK
Sequence of NADH dehydrogenase [ubiquinone] 1 beta subcomplex subunit 10 (Q9DCS9 whole entry, one chain of several): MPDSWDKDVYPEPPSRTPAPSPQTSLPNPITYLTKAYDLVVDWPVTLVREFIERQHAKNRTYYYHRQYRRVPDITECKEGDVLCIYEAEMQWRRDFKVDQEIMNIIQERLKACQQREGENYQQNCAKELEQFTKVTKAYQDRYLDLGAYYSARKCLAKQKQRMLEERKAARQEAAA
Sequence of Cytochrome b-c1 complex subunit 1, mitochondrial (Q9CZ13 whole entry, one chain of several): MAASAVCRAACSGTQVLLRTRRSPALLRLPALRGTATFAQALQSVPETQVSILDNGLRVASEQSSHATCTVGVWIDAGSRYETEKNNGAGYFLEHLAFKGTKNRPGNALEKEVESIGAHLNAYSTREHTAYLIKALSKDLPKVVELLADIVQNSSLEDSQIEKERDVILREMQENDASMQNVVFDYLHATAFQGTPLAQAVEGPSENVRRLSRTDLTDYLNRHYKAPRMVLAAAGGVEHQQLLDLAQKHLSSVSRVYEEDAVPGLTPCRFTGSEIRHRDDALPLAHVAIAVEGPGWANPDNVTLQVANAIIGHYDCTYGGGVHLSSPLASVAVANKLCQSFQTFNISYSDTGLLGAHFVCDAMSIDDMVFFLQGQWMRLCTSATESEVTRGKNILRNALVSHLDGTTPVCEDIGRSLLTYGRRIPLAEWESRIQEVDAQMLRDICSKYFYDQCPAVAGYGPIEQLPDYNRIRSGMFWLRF
Sequence of ATP synthase peripheral stalk subunit d, mitochondrial (Q9DCX2 whole entry): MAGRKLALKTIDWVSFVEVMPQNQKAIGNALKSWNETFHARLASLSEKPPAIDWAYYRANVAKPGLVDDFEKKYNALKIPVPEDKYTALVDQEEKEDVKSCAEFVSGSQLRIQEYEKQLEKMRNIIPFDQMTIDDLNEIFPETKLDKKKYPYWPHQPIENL
Sequence of Cytochrome c oxidase subunit 7B, mitochondrial (P56393 whole entry): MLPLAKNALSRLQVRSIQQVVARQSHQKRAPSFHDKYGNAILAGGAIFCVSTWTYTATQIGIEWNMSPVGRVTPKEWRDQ
Sequence of Dihydrolipoyllysine-residue succinyltransferase component of 2-oxoglutarate dehydrogenase complex, mitochondrial (Q9D2G2 whole entry, one chain of several): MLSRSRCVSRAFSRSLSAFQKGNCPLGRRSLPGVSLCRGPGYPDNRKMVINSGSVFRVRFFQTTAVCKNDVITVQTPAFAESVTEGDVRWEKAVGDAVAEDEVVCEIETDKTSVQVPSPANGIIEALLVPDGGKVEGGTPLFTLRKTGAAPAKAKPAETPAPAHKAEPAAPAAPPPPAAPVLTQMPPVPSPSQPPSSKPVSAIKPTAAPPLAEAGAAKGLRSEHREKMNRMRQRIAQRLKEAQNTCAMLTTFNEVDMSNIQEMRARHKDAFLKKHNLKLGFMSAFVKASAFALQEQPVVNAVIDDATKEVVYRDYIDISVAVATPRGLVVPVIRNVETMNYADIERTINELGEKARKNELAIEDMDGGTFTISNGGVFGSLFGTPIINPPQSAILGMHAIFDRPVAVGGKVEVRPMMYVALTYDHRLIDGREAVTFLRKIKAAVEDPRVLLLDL
Sequence of Protein FAM162A (Q9D6U8 whole entry): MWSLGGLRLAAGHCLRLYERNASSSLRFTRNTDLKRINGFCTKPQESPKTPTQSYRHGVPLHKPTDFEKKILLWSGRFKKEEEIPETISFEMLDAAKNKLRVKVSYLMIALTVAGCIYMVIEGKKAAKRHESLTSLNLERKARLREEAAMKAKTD
Sequence of Cytochrome c oxidase subunit FA4 (Q62425 whole entry, the tested form may be a part): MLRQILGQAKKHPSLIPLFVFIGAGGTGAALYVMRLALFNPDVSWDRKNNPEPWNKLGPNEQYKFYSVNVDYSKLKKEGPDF
Sequence of Cytochrome b-c1 complex subunit 6, mitochondrial (P99028 whole entry, one chain of several): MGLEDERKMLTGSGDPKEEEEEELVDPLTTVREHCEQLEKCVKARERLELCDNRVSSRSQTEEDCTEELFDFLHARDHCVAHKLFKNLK
Sequence of ATP synthase F(0) complex subunit g, mitochondrial (Q9CPQ8 whole entry, one chain of several): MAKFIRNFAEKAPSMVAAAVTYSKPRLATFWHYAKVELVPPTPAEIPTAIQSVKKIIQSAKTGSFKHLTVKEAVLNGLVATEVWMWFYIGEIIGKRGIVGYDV
Sequence of ADP/ATP translocase 1 (P48962 whole entry): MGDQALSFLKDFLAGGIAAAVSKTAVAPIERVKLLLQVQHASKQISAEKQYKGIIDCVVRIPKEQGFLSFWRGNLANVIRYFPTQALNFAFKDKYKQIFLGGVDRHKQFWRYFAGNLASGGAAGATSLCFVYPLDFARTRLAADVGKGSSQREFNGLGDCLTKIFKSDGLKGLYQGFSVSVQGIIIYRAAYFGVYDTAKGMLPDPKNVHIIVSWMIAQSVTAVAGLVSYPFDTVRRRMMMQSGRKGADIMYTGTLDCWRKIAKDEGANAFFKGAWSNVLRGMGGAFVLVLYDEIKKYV
Sequence of Cytochrome c, somatic, P62897 (P62897 whole entry): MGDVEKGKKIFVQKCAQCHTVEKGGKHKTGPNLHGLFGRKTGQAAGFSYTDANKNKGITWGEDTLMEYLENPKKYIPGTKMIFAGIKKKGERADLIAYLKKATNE
Sequence of NADH dehydrogenase [ubiquinone] flavoprotein 1, mitochondrial (Q91YT0 whole entry): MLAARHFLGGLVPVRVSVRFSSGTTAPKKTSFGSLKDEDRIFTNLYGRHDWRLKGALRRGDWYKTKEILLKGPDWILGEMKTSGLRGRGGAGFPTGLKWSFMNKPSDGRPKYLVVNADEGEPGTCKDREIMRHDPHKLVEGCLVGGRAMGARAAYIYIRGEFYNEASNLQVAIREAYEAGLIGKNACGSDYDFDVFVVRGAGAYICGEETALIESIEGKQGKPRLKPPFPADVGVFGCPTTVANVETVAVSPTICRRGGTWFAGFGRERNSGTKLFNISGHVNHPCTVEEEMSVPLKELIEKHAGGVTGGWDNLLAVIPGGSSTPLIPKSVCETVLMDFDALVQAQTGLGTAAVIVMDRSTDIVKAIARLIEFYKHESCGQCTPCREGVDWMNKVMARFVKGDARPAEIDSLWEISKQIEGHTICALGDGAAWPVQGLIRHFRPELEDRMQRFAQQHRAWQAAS
Sequence of Cytochrome b-c1 complex subunit Rieske, mitochondrial (Q9CR68 whole entry, one chain of several): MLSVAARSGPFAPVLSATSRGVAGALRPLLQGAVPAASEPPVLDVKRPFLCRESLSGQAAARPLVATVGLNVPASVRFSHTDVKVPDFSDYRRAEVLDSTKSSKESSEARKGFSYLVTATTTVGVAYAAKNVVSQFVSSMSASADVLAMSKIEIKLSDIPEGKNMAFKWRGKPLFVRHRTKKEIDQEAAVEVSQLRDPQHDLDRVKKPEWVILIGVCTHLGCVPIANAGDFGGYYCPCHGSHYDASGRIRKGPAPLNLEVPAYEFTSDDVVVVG
Sequence of Cytochrome b-c1 complex subunit 8 (Q9CQ69 whole entry, one chain of several): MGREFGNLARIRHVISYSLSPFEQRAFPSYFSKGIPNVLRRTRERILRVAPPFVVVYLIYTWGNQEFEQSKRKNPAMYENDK
Sequence of Mitochondrial import inner membrane translocase subunit TIM14 (Q9CQV7 whole entry): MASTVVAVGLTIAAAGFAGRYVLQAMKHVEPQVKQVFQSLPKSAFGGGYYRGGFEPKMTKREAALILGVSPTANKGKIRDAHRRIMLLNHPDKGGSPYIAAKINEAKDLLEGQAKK
Sequence of Methylmalonic aciduria type A homolog, mitochondrial (Q8C7H1 whole entry): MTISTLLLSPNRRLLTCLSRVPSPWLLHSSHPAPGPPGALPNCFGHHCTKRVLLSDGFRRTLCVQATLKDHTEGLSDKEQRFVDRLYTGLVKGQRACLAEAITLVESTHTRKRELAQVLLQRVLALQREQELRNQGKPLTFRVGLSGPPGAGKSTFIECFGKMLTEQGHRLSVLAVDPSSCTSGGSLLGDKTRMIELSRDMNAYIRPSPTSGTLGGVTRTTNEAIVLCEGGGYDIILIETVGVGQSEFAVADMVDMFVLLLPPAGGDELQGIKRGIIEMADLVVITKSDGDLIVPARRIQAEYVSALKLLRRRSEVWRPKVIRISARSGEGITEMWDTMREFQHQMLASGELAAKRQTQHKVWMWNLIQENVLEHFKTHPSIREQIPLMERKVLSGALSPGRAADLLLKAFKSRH
Sequence of ATP synthase peripheral stalk subunit OSCP, mitochondrial (Q9DB20 whole entry): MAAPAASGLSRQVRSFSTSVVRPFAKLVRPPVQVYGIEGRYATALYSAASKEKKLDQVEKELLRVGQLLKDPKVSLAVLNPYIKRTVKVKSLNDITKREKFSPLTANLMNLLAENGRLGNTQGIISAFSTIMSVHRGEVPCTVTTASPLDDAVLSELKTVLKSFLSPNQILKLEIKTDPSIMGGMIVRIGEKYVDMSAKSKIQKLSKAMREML
Sequence of Succinate dehydrogenase [ubiquinone] flavoprotein subunit, mitochondrial, Q8K2B3 (Q8K2B3 whole entry): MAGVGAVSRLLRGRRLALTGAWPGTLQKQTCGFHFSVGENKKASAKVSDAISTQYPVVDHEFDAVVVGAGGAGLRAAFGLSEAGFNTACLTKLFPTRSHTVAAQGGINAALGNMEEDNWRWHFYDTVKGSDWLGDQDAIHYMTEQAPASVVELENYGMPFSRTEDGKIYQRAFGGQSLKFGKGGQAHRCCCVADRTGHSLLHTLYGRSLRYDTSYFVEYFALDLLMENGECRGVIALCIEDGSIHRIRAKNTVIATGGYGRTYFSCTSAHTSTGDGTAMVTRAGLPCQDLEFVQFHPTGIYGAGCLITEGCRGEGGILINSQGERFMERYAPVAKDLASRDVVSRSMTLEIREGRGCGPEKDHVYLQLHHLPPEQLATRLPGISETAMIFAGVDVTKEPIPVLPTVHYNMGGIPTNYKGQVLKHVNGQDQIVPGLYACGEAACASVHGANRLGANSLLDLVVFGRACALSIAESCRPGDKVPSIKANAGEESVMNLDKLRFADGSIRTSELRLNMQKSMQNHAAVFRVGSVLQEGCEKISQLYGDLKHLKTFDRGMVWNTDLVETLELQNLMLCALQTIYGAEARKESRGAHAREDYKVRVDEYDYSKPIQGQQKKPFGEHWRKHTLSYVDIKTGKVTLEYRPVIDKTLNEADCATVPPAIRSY

Acetyl-CoA acetyltransferase, mitochondrial, Q8QZT1
listed as a hit [1]: yes

Cytochrome c oxidase subunit FA4, Q62425
listed as a hit [2]: yes

NADH dehydrogenase [ubiquinone] 1 beta subcomplex subunit 8, mitochondrial, Q9D6J5
listed as a hit [3]: yes

ADP/ATP translocase 1, P48962
listed as a hit [4]: yes | listed as a hit [5]: yes | listed as a hit [6]: yes | listed as a hit [7]: yes | listed as a hit [8]: yes | listed as a hit [9]: yes | listed as a hit (Protein FAM162A): yes

Mitochondrial import inner membrane translocase subunit TIM16, Q9CQV1
listed as a hit [10]: yes

Stress-70 protein, mitochondrial, P38647
listed as a hit [11]: yes

Cytochrome c, somatic, P62897
listed as a hit [7]: yes

NADH dehydrogenase [ubiquinone] 1 alpha subcomplex subunit 8, Q9DCJ5
listed as a hit [12]: yes

Cytochrome c oxidase subunit 4 isoform 1, mitochondrial, P19783
listed as a hit (ADP/ATP translocase 1): yes | listed as a hit [6]: yes | listed as a hit [7]: yes | listed as a hit [8]: yes | listed as a hit [13]: yes | listed as a hit [14]: yes | listed as a hit [15]: yes | listed as a hit [16]: yes

NADH dehydrogenase [ubiquinone] iron-sulfur protein 6, mitochondrial, P52503
listed as a hit [17]: yes

Cytochrome b, P00158
listed as a hit [18]: yes

ATP synthase F(0) complex subunit g, mitochondrial, Q9CPQ8
listed as a hit [19]: yes

StAR-related lipid transfer protein 7, mitochondrial, Q8R1R3
listed as a hit [20]: yes

Dihydrolipoyl dehydrogenase, mitochondrial, O08749
listed as a hit [21]: yes

Cytochrome c1, heme protein, mitochondrial, Q9D0M3
listed as a hit [22]: yes

Mitochondrial import inner membrane translocase subunit Tim10, P62073
listed as a hit [23]: yes

MICOS complex subunit Mic27, Q78IK4
listed as a hit [24]: yes | listed as a hit [25]: yes

Succinate dehydrogenase [ubiquinone] flavoprotein subunit, mitochondrial, Q8K2B3
listed as a hit [26]: yes

Cytochrome c oxidase subunit 6C, Q9CPQ1
listed as a hit (Protein FAM162A): yes

Aspartate aminotransferase, mitochondrial, P05202
listed as a hit [26]: yes | listed as a hit [27]: yes

Cytochrome b-c1 complex subunit 8, Q9CQ69
listed as a hit [28]: yes | listed as a hit [29]: yes

ATP synthase F(0) complex subunit 8, P03930
listed as a hit [30]: yes

Cytochrome c oxidase subunit 7B, mitochondrial, P56393
listed as a hit [31]: yes | listed as a hit [13]: yes

2-oxoglutarate dehydrogenase complex component E1, Q60597
listed as a hit [32]: yes

Malate dehydrogenase, mitochondrial, P08249
listed as a hit [33]: yes | listed as a hit [30]: yes | listed as a hit [26]: yes

NADH dehydrogenase [ubiquinone] 1 beta subcomplex subunit 4, Q9CQC7
listed as a hit [3]: yes

Mitochondrial Rho GTPase 1, Q8BG51
listed as a hit [34]: yes

Metaxin-2, O88441
listed as a hit [35]: yes

NADH dehydrogenase [ubiquinone] 1 beta subcomplex subunit 11, mitochondrial, O09111
listed as a hit [36]: yes

Alpha-ketoglutarate dehydrogenase component 4, Q9CQX8
listed as a hit [32]: yes

Trifunctional enzyme subunit alpha, mitochondrial, Q8BMS1
listed as a hit [30]: yes

Methylmalonyl-CoA mutase, mitochondrial, P16332
listed as a hit [37]: yes

Cytochrome b-c1 complex subunit 6, mitochondrial, P99028
listed as a hit [38]: yes | listed as a hit [3]: yes

MICOS complex subunit Mic60, Q8CAQ8
listed as a hit [39]: yes
